Hedgehog inh: blocks Sonic Hedgehog signaling; Shh-LIGHT2 Gli-luciferase reporter, 30 h; inhibition, % (test concentration not listed); 2.1% of 22,000 active; AID 2313;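 active = mean inhibition across valid replicates above about 65%, limit read from the data; inconclusive = mean under the limit, yet half or more replicates past it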;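 note: pathway switched on by Shh-conditioned medium diluted 1 in 25 in low serum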
PD-1 reversal: reversal of PD-1 mediated T-cell inhibition. 29,000 tested, under 10 active. primary human CD4 T cells, PD-L1 beads, CellTiter-Glo 96 h. activation, % (no concentration beside the values); call rule not given here
NOMO-1 viab: STK33 inhibitor candidate reducing NOMO-1 cell viability; inhibition, % (concentration not given with the values); 7.5% of 37,000 active; NOMO-1 AML viability, CellTiter-Glo luminescence, 72 h; in the data active = inhibition above about 80%; inconclusive = no clear call, values can overlap the other calls
MITF inhib: MITF inhibition. TRPM1 promoter luciferase, luminescence, 24 h. inhibition, % (test concentration not listed). 0.28% of 37,000 active. AID 2240; in the data active = inhibition above about 85%; inconclusive = no clear call, values can overlap the other calls; inactive = below about 68%;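 note: human melanocyte line stably carrying TRPM1 promoter luciferase reporter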
Each line names hits and unclear results; the compound was inactive in the other large screens. Compounds with a hit are over-represented: about 7.9% of the library has one in this group of screens.

C[C@@H]1CN([C@H](C)CO)C(=O)c2cccc(NC(=O)c3ccc(-c4nccs4)cc3)c2O[C@H]1CN(C)Cc1ccc(Cl)c(Cl)c1	NOMO-1 viab 106
COc1ccc(S(=O)(=O)N(C)C[C@@H]2Oc3ccc(NC(=O)Nc4ccc(C(F)(F)F)cc4)cc3C(=O)N([C@H](C)CO)C[C@H]2C)cc1	NOMO-1 viab 113
C[C@H]1CN([C@@H](C)CO)C(=O)Cc2cc(NC(=O)CCC(F)(F)F)ccc2O[C@H]1CN(C)S(=O)(=O)c1ccc(F)cc1	NOMO-1 viab 126.3
COc1ccc(S(=O)(=O)N(C)C[C@@H]2Oc3ccc(NC(=O)Nc4ccc(C(F)(F)F)cc4)cc3C(=O)N([C@H](C)CO)C[C@@H]2C)cc1	NOMO-1 viab 105 (no result: Hedgehog inh)
Cc1ccc(Nc2nnc(-c3ccc(C)c(S(=O)(=O)NCC4CCCO4)c3)c3ccccc23)cc1 (stereo unspecified)	Hedgehog inh 91, NOMO-1 viab 119
O=C1NC(=O)c2cc(-c3ccccc3)ccc21	none
C[C@@H]1CN([C@H](C)CO)C(=O)Cc2cc(N(C)C)ccc2O[C@@H]1CN(C)Cc1ccc(Oc2ccccc2)cc1	NOMO-1 viab 118
COc1ccc(S(=O)(=O)N(C)C[C@H]2Oc3ccc(NC(=O)Nc4ccc(C(F)(F)F)cc4)cc3C(=O)N([C@H](C)CO)C[C@@H]2C)cc1	none
CCC(Oc1cccc(NC(=O)c2ccc([N+](=O)[O-])cc2)c1)C(=O)c1ccccc1 (stereo unspecified)	none (no result: Hedgehog inh, PD-1 reversal)
Cc1cc(C)cc(NC(=O)COc2ccc(N3CC(C(N)=O)CC3=O)cc2)c1 (stereo unspecified)	none (no result: Hedgehog inh)
Cc1ccc(S(=O)(=O)c2ccc(Cl)cc2)cc1S(=O)(=O)N1CCCC1	none
C[C@]12CC[C@@H]3c4ccc(O)cc4CC[C@H]3[C@@H]1C[C@@H](O)[C@@H]2O	none (no result: PD-1 reversal)
COc1ccccc1N1CCN(CCCCNC(=O)c2ccc(-c3ccc(C(C)=O)cc3)cc2)CC1	Hedgehog inh 92 (no result: PD-1 reversal)
COc1cc(C2C(C#N)=C(C)Nc3oc(C)nc32)ccc1OCCN1CCOCC1 (stereo unspecified)	none
CC(=O)Nc1ccc(NC(=O)CSc2nnc(-c3ccncc3)n2-c2ccc(Cl)cc2)cc1	none (no result: Hedgehog inh)
C[C@@H]1CN([C@@H](C)CO)C(=O)c2cccc(NC(=O)Nc3ccccc3)c2O[C@@H]1CN(C)Cc1ccc(C(F)(F)F)cc1	NOMO-1 viab inconclusive
C(=NCc1ccco1)c1cn(-c2ccccc2)nc1-c1ccccc1	NOMO-1 viab 105
C[C@@H]1CN([C@H](C)CO)C(=O)Cc2cc(NC(=O)Nc3ccc(F)cc3)ccc2O[C@H]1CN(C)S(=O)(=O)c1ccccc1	none (no result: Hedgehog inh, PD-1 reversal)
COC(=O)c1ccc(NC(=O)CN(c2ccc(F)cc2)S(C)(=O)=O)cc1	none (no result: Hedgehog inh)
Cc1ccccc1CN1C(=O)C(O)(CC(=O)c2ccncc2)c2cc(Cl)ccc21 (stereo unspecified)	NOMO-1 viab 129 (no result: Hedgehog inh)
C[C@@H]1CCCCO[C@@H](CN(C)Cc2ccc(C(F)(F)F)cc2)[C@@H](C)CN([C@H](C)CO)C(=O)c2cc(NC(=O)C3CCCCC3)ccc2O1	NOMO-1 viab 108.2
CC(=O)NCCOc1ccc(C2CCCCC2)cc1	none
COc1cccc(C(=O)NC(c2ccc([N+](=O)[O-])cc2)c2c(O)ccc3ccccc23)c1 (stereo unspecified)	NOMO-1 viab 114 (no result: Hedgehog inh, PD-1 reversal)
CCc1ccccc1NC(=O)CSc1nnc(-c2ccccc2)n1C	none (no result: Hedgehog inh)
C[C@@H]1C[C@H]2OCC3=CCC[C@H]([C@]1(CC(O)c1ccoc1)C(=O)O)[C@]32CO (stereo partly specified)	NOMO-1 viab 120.1
C[C@@H]1CN([C@@H](C)CO)C(=O)Cc2cc(NC(=O)Nc3ccc(C(F)(F)F)cc3)ccc2O[C@@H]1CN(C)C(=O)Nc1ccc(F)cc1	NOMO-1 viab 115
C[C@@H]1CN([C@@H](C)CO)C(=O)Cc2cc(NC(=O)CCCCCC(=O)Nc3ccccc3N)ccc2O[C@@H]1CN(C)Cc1ccccc1	NOMO-1 viab 113.2 (no result: Hedgehog inh)
Cc1cccc(C(=O)Nc2ccc3[nH]c(=O)[nH]c3c2)c1	none (no result: Hedgehog inh)
C[C@@H]1CN([C@@H](C)CO)C(=O)c2cc(NC(=O)Nc3ccccc3)ccc2O[C@@H]1CN(C)C(=O)Nc1ccc(C(F)(F)F)cc1	NOMO-1 viab 102
C[C@@H]1CN([C@@H](C)CO)C(=O)c2cccc(NC(=O)Nc3ccc(C(F)(F)F)cc3)c2O[C@@H]1CN(C)CC1CCCCC1	NOMO-1 viab 95
CCN(C(=S)Nc1ccc(C)cc1)c1ccccc1	none
COc1ccc(CN2C(=O)C(O)(CC(=O)c3cccnc3)c3ccccc32)cc1OC (stereo unspecified)	NOMO-1 viab 106 (no result: Hedgehog inh)
Cc1cc(Cl)ccc1OCCNS(=O)(=O)c1cc([N+](=O)[O-])ccc1C	none (no result: Hedgehog inh)
COc1ccc(CN(C)C[C@H]2Oc3ccc(NC(=O)Nc4ccc(C(F)(F)F)cc4)cc3C(=O)N([C@@H](C)CO)C[C@@H]2C)cc1	NOMO-1 viab 113
COc1ccc(OC)c(NC(=O)C(C)N(c2ccc(C)c(C)c2)S(C)(=O)=O)c1 (stereo unspecified)	none (no result: Hedgehog inh, PD-1 reversal)

Source: PubChem BioAssay (Broad Institute)
